PubChem BioAssay (NCI)
Compounds without any hit were thinned out: in the full panel of roughly 83,000, 20% have a hit.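 96-well plates, one dose, 48 hours. Percent growth reported; active if below 10.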 Values without a mark were called inactive. The source made the active and inactive calls.

Tests used:
Test in all cases: NCI-60 one-dose screen, 48 h (100 = growth as untreated, 0 = no growth, -100 = all killed)
Conditions in all cases: 10 µM unless noted
DU-145 prostate = tested on: DU-145 prostate
K-562 leukemia = tested on: K-562 leukemia
MALME-3M melanoma = tested on: MALME-3M melanoma
MDA-MB-231 breast = tested on: MDA-MB-231 breast
RXF 393 renal = tested on: RXF 393 renal
SF-268 CNS = tested on: SF-268 CNS
SF-295 CNS = tested on: SF-295 CNS
SF-539 CNS = tested on: SF-539 CNS
UACC-257 melanoma = tested on: UACC-257 melanoma
M14 melanoma = tested on: M14 melanoma
HCT-15 colon = tested on: HCT-15 colon
HT29 colon = tested on: HT29 colon
SNB-75 CNS = tested on: SNB-75 CNS
SNB-19 CNS = tested on: SNB-19 CNS
U251 CNS = tested on: U251 CNS
PC-3 prostate = tested on: PC-3 prostate
SK-MEL-5 melanoma = tested on: SK-MEL-5 melanoma
UACC-62 melanoma = tested on: UACC-62 melanoma
LOX IMVI melanoma = tested on: LOX IMVI melanoma
SK-MEL-28 melanoma = tested on: SK-MEL-28 melanoma

SMILES	growth (DU-145 prostate)	growth (K-562 leukemia)	growth (MALME-3M melanoma)	growth (MDA-MB-231 breast)	growth (RXF 393 renal)	growth (SF-268 CNS)	growth (SF-295 CNS)	growth (SF-539 CNS)	growth (UACC-257 melanoma)	growth (M14 melanoma)	growth (HCT-15 colon)	growth (HT29 colon)	growth (SNB-75 CNS)	growth (SNB-19 CNS)	growth (U251 CNS)	growth (PC-3 prostate)	growth (SK-MEL-5 melanoma)	growth (UACC-62 melanoma)	growth (LOX IMVI melanoma)	growth (SK-MEL-28 melanoma)
CCCCCC(C)(O)C(C(=O)O)c1ccccc1 (stereo not given)	114%	121%	93.9%	102%	110%	107%	103%	95.4%	102%	96.7%	106%	101%	94.5%	97.1%	99.2%	93.2%	101%	103%	102%	98.4%
COc1cc2cc(Oc3ccc(NC(=O)Nc4ccc(F)c(C(F)(F)F)c4)cc3)c(C)nc2cc1OCCN1CCCCC1	-24.2% (active)	-34.7% (active)	-87.9% (active)	27.6%	59.5%	76.6%	72.8%	75.3%	-52.5% (active)	-86.8% (active)	-71.5% (active)	-74% (active)	92.7%	62.9%	-85.3% (active)	-76% (active)	-89.3% (active)	50.6%	-70.4% (active)	-62.5% (active)
CC1OC(C(=O)N2CCN(CCO)CC2)CC1COC1CCCCC1 (stereo not given)	105% [50 µM]	91.6% [50 µM]	88.2% [50 µM]	94.5% [50 µM]	102% [50 µM]	97.2% [50 µM]	102% [50 µM]	97.8% [50 µM]	98% [50 µM]	100% [50 µM]	102% [50 µM]	106% [50 µM]	88.3% [50 µM]	93.9% [50 µM]	99.4% [50 µM]	92.3% [50 µM]	95.8% [50 µM]	87.7% [50 µM]	96.4% [50 µM]	106% [50 µM]
C/C(=N\NC(=O)c1ccc(C(C)(C)C)cc1)c1ccc(O)cc1O	29.3%	12.9%	28.4%	37.4%	-9.15% (active)	27.6%	16.2%	14.7%	8.32% (active)	23%	16.5%	25.3%	54.7%	40.1%	25.2%	33.8%	-41.9% (active)	14.1%	-4.95% (active)	36.1%
CCCCCCC/C=N/NC(=O)c1ccc(-n2cc(-c3ccccc3)nn2)cc1	96.1%	79.7%	78.1%	74.3%	83.5%	90.1%	87.8%	96.5%	100%	80.7%	73.6%	101%	86.3%	100%	98.3%	74.8%	94.9%	61.9%	59.5%	98.3%
O=C(O)c1nn(-c2ccc(Cl)cc2)nc1N1CCCC1	91.3%	87.2%	90%	101%	85.4%	98.3%	90.5%	96.1%	94.7%	96.7%	92.2%	104%	85.7%	103%	92.3%	95.4%	96.4%	99.6%	93.6%	105%
COc1ccc(C2=NN3C(C2)c2cc(Br)ccc2OC3c2ccncc2)cc1 (stereo not given)	96.4%	74.8%	94%	85%	95.4%	66.2%	86.5%	86.2%	86.2%	86.8%	73.1%	109%	78.8%	81.4%	75.3%	63.2%	93.2%	71.5%	62%	105%
Cc1nc2cccc(NCc3ccc(C(=O)NO)cc3)c2c(=O)n1-c1ccccc1	26.7%	18.7%	35.3%	48.2%	28.2%	54%	16%	15.1%	53.4%	32.8%	31.3%	26.4%	42.6%	40.8%	-16.7% (active)	27%	8.27% (active)	-17.7% (active)	26.6%	35.7%
O=C(Nc1ccc(Oc2cccc(F)c2)c(Cl)c1)c1cnccn1	19.1%	13.4%	51.4%	53.5%	7.37% (active)	55.5%	36%	-3.46% (active)	64.9%	25.6%	31.2%	9.13% (active)	0.855% (active)	40.4%	25.7%	16.7%	9.61% (active)	33.5%	43.9%	60.6%
Cc1cc(C(=O)Nc2cc(Nc3ncccc3-c3ncnc4nc[nH]c34)ccc2F)cc(C(C)(C)C#N)c1	60%	6.28% (active)	12.9%	17%	88.5%	64.7%	68.6%	33.9%	24.5%	5.3% (active)	42.7%	24.1%	79.5%	61.8%	51.1%	57.8%	27.1%	3.75% (active)	-9.5% (active)	10.9%
Clc1ccc2c(NCCCn3cnc4c(N5CCCC5)nc(Cl)nc43)ccnc2c1	106%	90.4%	101%	89.8%	123%	94.4%	101%	99.1%	102%	93.9%	95.5%	100%	86.3%	103%	99.8%	91.9%	99.7%	101%	90.2%	107%
Nc1ccc(N)c2c1C(=O)c1cccc([N+](=O)[O-])c1C2=O	-15.9% (active)	40.4%	54.3%	67.9%	45.7%	57.3%	21.3%	23.6%	52.3%	30.8%	27.7%	44.7%	22.6%	26.2%	33.7%	49.3%	23.8%	5.05% (active)	22.4%	102%
C#CCOc1cccc(-c2ncnc3cc(NC(=O)CCl)ccc23)c1	13.9%	2.03% (active)	-78.8% (active)	-36.4% (active)	-87.9% (active)	-42.2% (active)	34.4%	-43.9% (active)	42.8%	-52.3% (active)	-32.9% (active)	-70.7% (active)	18%	7.8% (active)	-93.7% (active)	-15.9% (active)	-86% (active)	-41.7% (active)	-83.7% (active)	20.2%
COc1cc(C2=Nc3c(N)nc(N)nc3NC(c3cccc(Nc4ccnc5cc(C(F)(F)F)ccc45)c3)C2)cc(OC)c1OC (stereo not given)	89.6%	21.5%	90.6%	57.8%	45.1%	63.3%	82.5%	79.3%	77.7%	72.3%	58%	45.5%	68.9%	78.2%	61%	58.5%	64.1%	87.2%	66%	101%
NC(=N\N=C/c1ccc(Cl)cc1Cl)/C(N)=N\N=C/c1ccc(Cl)cc1Cl	90.6%	80.6%	88.3%	71.1%	83.6%	89.7%	60%	43.5%	118%	105%	82.9%	52.5%	8.06% (active)	69.8%	36.2%	89.2%	108%	94.9%	74%	110%
